Laboratory results as given in PubChem BioAssay AID488943 (Broad Institute, 2010).
Measured potencies and affinities stand elsewhere. Unmarked numbers belong to inactive results.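 Rule for the calls: active = compounds with a fitted half-maximal inhibitory dose at or below ten times their top tested dose; inconclusive = flat curve at 30 to 70% inhibition, or poor fit; inactive = the rest.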

Test: fluconazole resistance reversal in C. albicans, dose response, CaCi-2 strain, Alamar Blue, dry powder, set 4 (AID 488943)
Conditions: C. albicans CaCi-2 (fluconazole-resistant clinical isolate) + fluconazole, Alamar Blue growth, 48 h; series mostly up to 6 µM; activity change, negative = inhibition: at the top concentration

SMILES | activity change, negative = inhibition
Cc1cc(N2CCN(C(=O)c3ccc(Cl)cc3)CC2)c2ccccc2n1 | 6.08%
CCCC(=O)N1CCN(c2ccnc3cc(Cl)ccc23)CC1 | -28.2%
Cc1cccc(N2CCN(C(=O)c3ccc(Cl)cc3)CC2)n1 | -9.45%
O=C(C1CC1)N1CCN(c2ccnc3cc(Cl)ccc23)CC1 | -28.7%
O=C(c1ccc(Cl)cc1)N1CCN(c2cc(C(F)(F)F)nc3ccccc23)CC1 | 10.5%
O=C(c1ccc(Cl)cc1)N1CCN(c2ccncc2)CC1 | -18.9%
COc1cccc2c(N3CCN(C(=O)c4ccc(Cl)cc4)CC3)cc(C)nc12 | 10.9%
O=S(=O)(c1ccc(Cl)cc1)N1CCN(c2ccnc3cc(Cl)ccc23)CC1 | -10.1%
COCCC(=O)N1CCN(c2ccnc3cc(Cl)ccc23)CC1 | -13.7%
COc1cccnc1N1CCN(C(=O)c2ccc(Cl)cc2)CC1 | -19.6%
CCCCNC(=O)N1CCN(c2ccnc3cc(Cl)ccc23)CC1 | 1.3%
O=C(c1ccc(Cl)cc1)N1CCN(c2cccc(C(F)(F)F)n2)CC1 | -5.41%
O=C(c1ccc(Cl)cc1)N1CCNCC1 | 13.3%
O=C(c1ccc(Cl)cc1)N1CCN(c2ccnc3ccccc23)CC1 | -24.1%
CC(C)C(=O)N1CCN(c2ccnc3cc(Cl)ccc23)CC1 | -14.5%
O=C(c1ccc(Cl)cc1)N1CCCN(c2ccnc3cc(Cl)ccc23)CC1 | -25.6%
